# EBV LMP1 NFkB – EBV LMP1-driven NF-kappaB luciferase reporter inhibitors, primary screen, cell-based, luminescence, single point; 0.69% of 350,000 active; LMP1-induced NF-kappaB luciferase reporter cells; AID 504558, 2011; inhibition, % at 12.5 µM; in the data active means inhibition above about 41%;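 further: 0% = neutral control wells and 100% = reference inhibitor control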
# PAX8 inh HTS – inhibitors of PAX8-driven TPO luciferase reporter, primary screen, RMG-I cells, single concentration | SteadyGlo, 24 h | inhibition, % at 12.6 µM | 1.2% of 360,000 active;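 active means mean replicate inhibition at least 60% with every replicate also reaching 60%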;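 further: luciferase light reporting Pax8 driven TPO promoter activity; plate controls were median of neutral control wells for no effect and mitoxantrone controls for full effect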
# Shn3 inh set2 – reduction of Shn3 3'UTR firefly luciferase signal, primary screen, Schnurri-3 inhibitor project, cell-based, Clone20 osteoblasts, set 2 | Clone20 osteoblast Shn3 3'UTR firefly luciferase, 24 h | inhibition, % at 12.5 µM | 0.52% of 360,000 active;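 active means mean inhibition of at least 75% with every replicate also reaching 75%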;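 further: 0% = median of neutral control wells and 100% = pilot-screen positive control compound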
# NSD2 inh – NSD2 histone methyltransferase inhibitors, primary screen, biochemical, AlphaScreen, single concentration, set 2; 0.54% of 310,000 active; inhibition, % at 12.5 µM; AID 743445, 2014; NSD2 peptide methylation, 120 min; Histone-lysine N-methyltransferase NSD2 (Homo sapiens), O96028; in the data active means inhibition above about 50%
# Target sequence (O96028 whole entry, looked up): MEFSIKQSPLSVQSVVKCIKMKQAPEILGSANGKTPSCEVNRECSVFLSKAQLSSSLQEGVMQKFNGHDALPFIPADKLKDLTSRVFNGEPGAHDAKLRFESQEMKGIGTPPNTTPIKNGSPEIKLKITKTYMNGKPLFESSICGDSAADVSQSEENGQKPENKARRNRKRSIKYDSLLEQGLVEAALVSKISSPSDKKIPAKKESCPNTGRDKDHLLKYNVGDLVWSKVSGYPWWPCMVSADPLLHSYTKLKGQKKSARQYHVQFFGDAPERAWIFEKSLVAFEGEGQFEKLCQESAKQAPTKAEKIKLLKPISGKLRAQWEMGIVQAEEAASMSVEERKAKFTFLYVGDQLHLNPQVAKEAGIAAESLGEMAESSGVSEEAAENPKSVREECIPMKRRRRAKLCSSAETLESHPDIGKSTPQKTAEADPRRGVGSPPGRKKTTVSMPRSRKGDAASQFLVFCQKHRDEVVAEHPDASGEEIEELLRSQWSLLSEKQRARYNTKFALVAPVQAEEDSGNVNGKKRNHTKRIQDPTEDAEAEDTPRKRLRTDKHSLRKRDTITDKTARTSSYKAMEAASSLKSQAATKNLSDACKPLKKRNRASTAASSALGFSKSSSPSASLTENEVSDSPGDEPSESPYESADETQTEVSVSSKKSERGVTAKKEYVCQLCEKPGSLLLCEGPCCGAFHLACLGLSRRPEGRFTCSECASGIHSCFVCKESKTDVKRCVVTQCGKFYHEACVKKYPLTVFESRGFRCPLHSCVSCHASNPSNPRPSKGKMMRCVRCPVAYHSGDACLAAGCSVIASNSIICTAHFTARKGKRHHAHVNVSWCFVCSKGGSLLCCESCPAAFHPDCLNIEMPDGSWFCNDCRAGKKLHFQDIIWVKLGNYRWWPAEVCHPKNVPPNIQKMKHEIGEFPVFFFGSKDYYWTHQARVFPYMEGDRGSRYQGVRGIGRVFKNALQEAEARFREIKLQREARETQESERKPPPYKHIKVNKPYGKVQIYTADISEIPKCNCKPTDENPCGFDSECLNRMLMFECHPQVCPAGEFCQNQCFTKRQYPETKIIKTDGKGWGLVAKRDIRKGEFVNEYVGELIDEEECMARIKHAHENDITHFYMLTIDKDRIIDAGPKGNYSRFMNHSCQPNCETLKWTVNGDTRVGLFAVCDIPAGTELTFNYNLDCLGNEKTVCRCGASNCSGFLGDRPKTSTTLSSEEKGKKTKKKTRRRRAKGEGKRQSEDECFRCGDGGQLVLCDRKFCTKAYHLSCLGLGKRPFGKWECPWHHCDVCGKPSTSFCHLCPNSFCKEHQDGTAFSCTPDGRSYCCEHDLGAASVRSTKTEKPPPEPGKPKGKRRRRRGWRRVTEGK
# N-glyco inh – increase of ERlucT glycosylation luciferase signal, primary screen, N-linked glycosylation inhibitor project, D54 ERlucT cells, luminescence, set 2; D54 ERlucT glycosylation luciferase reporter, 24 h; percent of 100 nM tunicamycin response; reporter increase, % at 12.5 µM; 0.23% of 360,000 active;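 active means mean luciferase reporter signal, scaled so untreated is 0 and the glycosylation-blocking control 100, at or above a set limit in every replicate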;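 further: luciferase carries N-glycosylation sites so blocking glycosylation raises the light; 0% = median of neutral control wells and 100% = median of 100 nM tunicamycin wells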
# Env fusion inh – inhibitors of HIV-1 Env-driven cell-cell fusion, primary screen, HeLa-JRFL effector, CEM21 target cells, luciferase; AID 651610, 2012; inhibition, % at 12.3 µM; 1.1% of 360,000 active;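 active means mean replicate inhibition score of at least 50 and every replicate individually at or above 50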;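 further: 0% = plate neutral controls and 100% = maraviroc near 300 nM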
# * hit, by the source's call; i = inactive; ? = inconclusive; nt = no result shown; [ ] = another dose, or the depositor's remark. This is a sample that favours compounds with a hit; in the whole collection about 2.8% have one here.
SMILES,EBV LMP1 NFkB,PAX8 inh HTS,Shn3 inh set2,NSD2 inh,N-glyco inh,Env fusion inh
Cc1ccc(S(=O)(=O)/N=C2/C=C(Sc3ncn[nH]3)C(=O)c3ccccc32)cc1,64*,nt,98*,nt,7,nt
COc1cc(NC(=O)N2CCNC2=O)cc(C(=O)Nc2cccc(C(F)(F)F)c2)c1,15,63*,9,nt,17,-282
CN(C)c1ccc(N=Nc2nc3ccccc3n2C)cc1,57*,90*,nt,nt,-15,-305
CC1=C(C)/C(=N\OS(=O)(=O)c2ccc(C)cc2)C=CC1=O,-6,63*,95*,3,-10,-298
CCCCC[C@H](O)/C=C/[C@H]1CCC(=O)[C@@H]1CCCCCCC(=O)N1CCCCC1CO (stereo not given in full),10,70*,28,1,-3,-1
C[C@H](CO)N1C[C@H](C)[C@H](CN(C)CC2CCOCC2)Oc2ncc(C#Cc3ccncc3)cc2C1=O,nt,nt,nt,nt,nt,-20[16.7 µM]
CC(C)CC#Cc1ccc2c(c1)O[C@H](CN(C)S(=O)(=O)c1ccc(F)cc1)[C@@H](C)CN([C@@H](C)CO)S2(=O)=O,nt,101*,nt,nt,nt,33[16.7 µM]
C[C@H]1CN([C@@H](C)CO)C(=O)c2cc(NC(=O)Cc3cn(C)c4ccccc34)ccc2O[C@H]1CN(C)S(C)(=O)=O,nt,13,nt,nt,nt,5[16.7 µM]
Cc1ccccc1S(=O)(=O)N1CC[C@@H]2[C@@H](CO)N(C)c3ccc(-c4ccc(F)cc4)cc3[C@@H]21,nt,-35,nt,nt,nt,nt
CCC(C(=O)c1ccccc1)N(C(=O)c1ccccc1Cl)N1C(=O)C2C3C=CC(C3)C2C1=O (stereo not given),-9,nt,9,14,-6,109*
C[C@H](CO)N1C[C@H](C)[C@@H](CN(C)S(=O)(=O)c2cn(C)cn2)Oc2ccc(NS(C)(=O)=O)cc2CC1=O,nt,-4,nt,nt,nt,15[16.7 µM]
CNC(=O)C[C@H]1CC[C@H]2[C@@H](COc3ccc(NC(=O)NC(C)C)cc3C(=O)N2C)O1,nt,-15,nt,nt,nt,14[16.7 µM]
COc1ccc(NC(=O)Nc2ccc3c(c2)C(=O)N([C@H](C)CO)C[C@H](C)[C@H](CN(C)C(=O)Nc2ccc4c(c2)OCO4)OCCCC[C@@H](C)O3)cc1,nt,0,nt,nt,nt,-7[16.7 µM]
CCOC(=O)N1CCN(Cc2cc(Cl)c3cccnc3c2O)CC1,nt,78*,nt,-3,nt,41
O=S(=O)(NCC[C@@H]1CC[C@@H](NS(=O)(=O)c2ccccc2Cl)[C@H](CO)O1)c1ccc(Cl)cc1,nt,10,nt,nt,nt,57*[16.7 µM]
COc1cccc(-c2ccc3c(c2)O[C@H](CN(C)C(=O)c2ccccc2F)[C@H](C)CN([C@@H](C)CO)S3(=O)=O)c1,nt,20,nt,nt,nt,14[16.7 µM]
COc1ccc2[nH]c(C(=O)N/N=C/c3ccc(O)cc3O)cc2c1,40,85*,89*,3,-8,-43
C[C@H](NC(=O)C[C@H]1CC[C@@H]2[C@H](COC[C@H](O)CN2C(=O)Nc2ccccc2)O1)c1ccccc1,nt,-3,nt,nt,nt,nt
c1coc(C2Nc3ccccc3C3OCCC23)c1 (stereo not given),-10,-26,72,-1,2,-117
CCCn1c(C)cc(C(=O)COc2ccc(C)nc2[N+](=O)[O-])c1C,12,-12,27,1,-4,-5
O=C(CCc1ccc(S(=O)(=O)NCc2ccccc2)cc1)NCc1ccco1,15,157*,5,-3,1,nt
O=[N+]([O-])c1cccc(/C=N/n2cnnc2)c1O,5,nt,6,0,5,nt
O=C1ON=C(c2ccccc2)/C1=C/c1ccc(OS(=O)(=O)c2ccccc2)cc1,2,108*,-29,19,0,nt
C[C@@H]1CCCCO[C@@H](CN(C)Cc2ccc(C(F)(F)F)cc2)[C@@H](C)CN([C@H](C)CO)C(=O)c2cc(NS(=O)(=O)c3ccccc3)ccc2O1,nt,16,nt,nt,nt,5[16.7 µM]
O=C(Nc1cccc2[nH]ncc12)c1ccc(F)cc1,38,-101,-21,0,-11,74*
SMILES,EBV LMP1 NFkB,PAX8 inh HTS,Shn3 inh set2,NSD2 inh,N-glyco inh,Env fusion inh
CCOc1cc(/C=C\c2nc(O)c([N+](=O)[O-])c(=O)[nH]2)ccc1OC(C)C,-8,-22,7,-1,1,7
C[C@H](CO)N1C[C@H](C)[C@@H](CN(C)C(=O)c2ccccc2)OCCCC[C@H](C)Oc2ccc(NC(=O)Nc3ccccc3)cc2C1=O,nt,-13,nt,nt,nt,-36[16.7 µM]
COc1ccc(CNCC(O)COc2cccc3c2OC(C)(C)C3)cc1 (stereo not given),6,-10,91*,nt,-3,14
C[C@@H]1CCCCO[C@@H](CN(C)Cc2ccc3c(c2)OCO3)[C@@H](C)CN([C@@H](C)CO)C(=O)c2cc(NC(=O)Nc3ccc4c(c3)OCO4)ccc2O1,nt,-9,nt,nt,nt,-8[16.7 µM]
CNc1nc2c(c(=O)n(C)c(=O)n2C)n1CCCc1ccccc1,-3,16,41,3,-3,8
COC(=O)c1cccc(COC(=O)c2ccccc2NC(=O)c2ccco2)c1,51*,nt,1,-5,-2,-12
COc1ccccc1/C=C/c1nc(S(=O)(=O)c2ccccc2)c(NCCN(C)C)o1,-5,-18,-25,-5,-4,4
CC(C)NC(=O)Nc1ccc2c(c1)C(=O)N([C@H](C)CO)C[C@H](C)[C@@H](CN(C)Cc1ccc(C(=O)O)cc1)O2,nt,-19,nt,nt,nt,-1[16.7 µM]
Cc1ccc(S(=O)(=O)N2C[C@@H]3CCCC[C@@H]3[C@@H](C)[C@H]2c2cn(Cc3ccccc3)c3ccccc23)cc1,35,14,81,nt,-13,63*
CCCC(=O)Nc1ccc2c(c1)C(=O)N(C)[C@@H]1CC[C@H](CC(=O)Nc3ccccc3)O[C@@H]1CO2,nt,14,nt,nt,nt,-3[16.7 µM]
COc1ccccc1Cc1c(-c2ccco2)nc2c(C)cc(Br)cn12,nt,nt,94*,nt,6,nt
CC1CCN(Cc2c(C(=O)N/N=C/c3ccccc3O)nnn2-c2nonc2N)CC1,32,46,80,-4,-7,63*
O=C(C[C@H]1C[C@@H]2c3cc(NS(=O)(=O)c4ccc(F)cc4)ccc3O[C@@H]2[C@@H](CO)O1)NCc1ccc(Oc2ccccc2)cc1,nt,101*,nt,nt,nt,-66[16.7 µM]
O=C(Nc1ccc(C(F)(F)F)cc1)Nc1ccc2c(c1)[C@H]1C[C@@H](CC(=O)N3CCc4ccccc4C3)O[C@H](CO)[C@H]1O2,nt,98*,nt,nt,nt,?
O=C(O)c1cccc(N/N=C/c2cc(Br)cc(Br)c2O)c1,-12,-120,-37,4,2,-50
CC(C)(C)c1ccc(/C=N/Nc2cccc(C(=O)O)c2)cc1,72*,-21,22,3,-3,-133
COCC#Cc1ccc([C@H]2[C@H]3CN(C(=O)c4ccncc4)CC(=O)N3[C@H]2CO)cc1,nt,-14,nt,nt,nt,nt
Cc1ccc(N(C(=O)Cc2cccs2)C(C(=O)NC2CCCCC2)c2ccccn2)cc1C (stereo not given),-4,13,0,5,-4,82*
O=C(Nc1nnc(SCC(=O)N2CCCc3ccccc32)s1)c1cccc2ccccc12,1,11,15,1,1,19

# Screening results deposited in PubChem by Broad Institute.
